# NALP3 yeast inh: NALP3 inhibition in yeast. Yeast reconstituted NLRP3/ASC/caspase-1, beta-gal luminescence, 24 h. inhibition, % at 10 µM. 0.39% of 330,000 active. AID 2825;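 active = inhibition of 50% or more; inactive = inhibition below 50%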;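 note: plate controls were induced DMSO wells for no effect and uninduced yeast grown without galactose for full effect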
# NALP1 inh: blocks the NALP1 inflammasome reconstituted in yeast | inhibition, % at 10 µM | 0.61% of 280,000 active | S. cerevisiae NALP1/ASC/caspase-1 growth, X-gal OD620, 72 h | AID 2071; in the data active = inhibition mostly above about 24%, no sharp cut-off; inactive = mostly below about 32%
# tim23-1 inh: growth inhibitors of tim23-1 mutant yeast; S. cerevisiae tim23-1 growth, BacTiter-Glo luminescence, 24 h; inhibition, % at 20 µM; 1.3% of 330,000 active; AID 463212;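 active = growth inhibition of the mutant yeast at or above 50%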;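 note: temperature-sensitive mutant grown at 25 °C; plate controls were DMSO-treated mutant yeast for no effect and medium wells lacking yeast for full effect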
# tim10-1 inh: growth inhibitors of tim10-1 mutant yeast; 2.2% of 330,000 active; AID 463190; inhibition, % at 20 µM; S. cerevisiae tim10-1 ts strain growth, BacTiter-Glo, 24 h;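 active = inhibition of at least 40%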;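 note: mutant grown at 25 °C; 0% = DMSO wells with yeast and 100% = wells holding no yeast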
# TIM10 inh: TIM10 yeast growth inhibition; S. cerevisiae TIM10 strain growth, BacTiter-Glo luminescence, 24 h; inhibition, % at 10 µM; 1.4% of 330,000 active; AID 463195;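 active = inhibition of 40% or more at the single tested concentration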;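 note: wild-type TIM10 isogenic control strain grown at permissive 25 °C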
# tim10 confirm: confirmation of TIM10 yeast growth inhibitors; shares compounds with TIM10 inh; 63% of 4,600 active; AID 463215; S. cerevisiae tim10 strain growth, BacTiter-Glo luminescence, 24 h; inhibition, % at 10 µM;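 active = inhibition of yeast growth at or above a set limit in either of two replicates at 10 µM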;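 note: this counterscreen used the strain with wild-type TIM10; 0% = yeast with DMSO and 100% = medium wells lacking yeast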
# * = called active by the depositor; nt = not tested or not shown. In the library only some 4.1% were active in any assay of this set; here they are far more common.
SMILES,NALP3 yeast inh,NALP1 inh,tim23-1 inh,tim10-1 inh,TIM10 inh,tim10 confirm
NC(=O)c1ccc(NC(=O)c2ccc(CN3CCOCC3)cc2)cc1,2,5,7,5,43*,-3
Cc1ccnc2nc(C(=O)OCC(=O)NC(=O)NCc3ccco3)nn12,-1,5,6,-6,-10,nt
O=C(Nc1cccc2ccccc12)N1CCc2ccccc2C1,27,1,15,24,40*,-20
COc1ccc(N2CCC(CNC(=S)Nc3cccc(OC)c3)C2)cc1 (stereo unspecified),4,13,39,-17,18,nt
Fc1ccc(C2=Nc3cccc4cccc(c34)N2)cc1,23,4,29,34,44*,13
O=C(Nc1ccccc1N1CCCCC1)c1ccc(-c2ccc(Cl)cc2)o1,-1,39,5,28,6,nt
CC(C)(C)n1nnnc1C(c1cccs1)N(Cc1ccc(Cl)cc1)CC1CCCO1 (stereo unspecified),3,10,41,35,41*,-19
C=CCSc1nnc2c(n1)[nH]c1c(C)cccc12,41,22,46,40,47*,37*
S=c1[nH]nc(-c2cccc(Cl)c2)n1Cc1ccccc1,15,5,40,32,37,nt
CCOC(=O)N/N=C/c1ccccc1OCc1ccc(Cl)cc1,29,26,47,32,44*,33*
CCc1cccc(CC)c1NC(=S)NC(C)c1ccccc1 (stereo unspecified),8,16,26,39,53*,39*
O=[N+]([O-])c1cccc(NN=Nc2ccccc2)c1,-7,-4,42,38,41*,31*
NS(=O)(=O)c1ccc(CCNC(=O)C2CCN(S(=O)(=O)c3ccc(Br)s3)CC2)cc1,9,12,14,2,11,nt
C=CC[N+](C)(C)CCN1C(=O)C2C(c3ccccc3)C=CC(c3ccccc3)C2C1=O (stereo unspecified),12,27,-3,3,3,nt
COc1ccc(NC(=O)C(=O)NCCN2CCN(C(=O)c3ccco3)CC2)cc1,7,-1,-4,-1,-14,nt
Cc1ccccc1NS(=O)(=O)c1ccc(NC(=O)CSCc2ccc(Br)cc2)cc1,15,38,45,37,41*,28
CCN(CC)S(=O)(=O)c1ccc(N2CCCC2)c(NS(=O)(=O)c2ccccc2)c1,-4,nt,19,24,7,nt
COc1ccc(N2CCN(CCCNC(=O)Cn3c(=O)c4cccn4c4ccccc43)CC2)cc1,11,21,1,4,46*,9
Cc1cccc(Cn2ccc(NC(=O)c3ccc4c(c3)OCO4)n2)c1,10,-15,37,33,40*,34*
CN(CC(=O)Nc1ccccc1Cl)C(=O)COC(=O)c1ccc([N+](=O)[O-])s1,14,nt,36,27,47*,52*
CC(NCc1ccc(S(N)(=O)=O)cc1)C(=O)Nc1cccc(Cl)c1 (stereo unspecified),3,-12,-1,-10,-1,nt
O=C(c1sc2ccccc2c1Cl)N1CCN(c2ccc(F)cc2)CC1,0,14,8,28,32,nt
COc1cc(C(=S)N2CCN(c3cccc(Cl)c3)CC2)ccc1O,-27,-10,40,24,41*,46*
O=C(COC(=O)/C=C/c1cccs1)Nc1nc(-c2cccc(Br)c2)cs1,-5,nt,6,-5,-2,nt
CCNC(=S)NN=C1c2ccccc2-c2ccccc21,41,3,7,37,44*,25
SMILES,NALP3 yeast inh,NALP1 inh,tim23-1 inh,tim10-1 inh,TIM10 inh,tim10 confirm
CCN(CC)c1ccc(/C=N/NC(=S)NCc2ccccc2)c(O)c1,19,26,28,23,41*,-32
CCCC(=O)Nc1ccc(N2CCCCC2)cc1,11,-1,14,6,0,nt
CC(C)(C)C(=O)Nc1ccccc1C(=O)Nc1cccnc1,15,-1,2,10,-16,nt
O=C1CCC(C(=O)OCC(=O)N2N=C3/C(=C/c4ccccc4)CCCC3C2c2ccccc2)N1 (stereo unspecified),2,17,29,18,42*,19
CCn1c(CNc2cccc(Cl)c2)nnc1SCc1ccccc1,2,-5,44,39,41*,49*
Cc1ccc(NC(=S)NCc2ccc(Cl)cc2)c(OC(F)F)c1,10,0,32,24,22,nt
N/C(=N\OC(=O)c1cccc2ccccc12)c1ccccn1,22,9,49,22,55*,55*
Cc1cccc(C)c1OCC(O)Cn1nnc2ccccc21 (stereo unspecified),22,8,15,12,2,nt
Cc1cc(/C=C\c2ccccc2)nc2ccccc12,22,3,21,5,53*,62*
COc1cccc(CN(C)C(=S)Nc2ccc(C)c(C)c2)c1,9,-16,9,30,46*,3
Cc1cccc(Nc2c([N+](=O)[O-])c(=O)n(C)c3ccccc23)c1,12,20,14,17,-23,nt
Cc1ccc2cc3cc(C(=O)NCCCN4CCCC4)oc3nc2c1,5,26,17,6,45*,15
COc1cccc2cc(-c3n[nH]c(=S)n3C)oc12,23,3,28,38,42*,20
COc1ccc2nc(NC(=O)C3CCN(S(=O)(=O)c4cccc5nsnc45)CC3)sc2c1,5,4,18,19,40*,-24
O=C(C1CCN(c2nc(-c3ccccc3)nc3c2CCC3)CC1)N1CCCC1,20,11,19,22,8,nt
Cc1ccsc1/C=N\NC(=O)c1ccc2c(c1)OCO2,6,-2,35,0,43*,28
Cc1c(C(=O)NCc2ccc(S(N)(=O)=O)cc2)oc2ccc(Cl)cc12,10,8,-3,-5,12,nt
O=C(c1ccco1)N1CCN=C1SCc1cccc(F)c1,7,-4,20,-10,96*,-3
CC(C)CC(=O)NC(=S)Nc1nc(-c2cccc3ccccc23)cs1,19,-7,15,36,47*,-19
CC(CC(=O)Nc1ccc(Cl)c([N+](=O)[O-])c1)c1ccccc1 (stereo unspecified),10,31,35,38,42*,-14
CCOc1ccc2nc3cc(NCc4ccc(OC)cc4)ccc3c(N)c2c1,20,15,47,38,83*,75*
COc1cc(OC)c(/C=C2\C(=O)Nc3ccccc32)c(OC)c1,29,nt,46,39,23,nt
